Measured values reported in the supplement of paper PMC10732440.
± gives the standard deviation of the averaged measurements.

Tested on: Caenorhabditis elegans N2 infected with Nematocida parisii ERTm1
Experiment: progeny production relative to DMSO uninfected control; higher = more progeny despite microsporidia infection (inhibition of infection with low host toxicity)
Settings: infection time 6 days
Method in brief: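 In 96-well plates holding K-medium, E. coli OP50 and 15,000 N. parisii spores/μL, 100 wild-type C. elegans L1 larvae per well were exposed to compound at 100 μM or 40 μM in 1% DMSO for 6 days with shaking at 21°C. Worms were then stained with Rose Bengal, scanned and counted with WorMachine, with three runs per compound and dose. Each value is progeny production as a percentage of the spore-free vehicle condition, averaged over replicates.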

SMILES: CC(C)=CCC/C(C)=C/CNCCNC1C2CC3CC(C2)CC1C3 (configuration not stated)
- progeny production (40 µM): 6.62 ± 1.2%
- progeny production (100 µM): 30 ± 23%

SMILES: O=c1cc(Nc2ccc3ccccc3c2)[nH]c(=O)[nH]1
- progeny production (40 µM): 7.88 ± 1.4%
- progeny production (100 µM): 8.48 ± 9.1%

SMILES: Clc1cc(Cl)c2c(c1)CCc1ccccc1C2n1ccnc1 (configuration not stated)
- progeny production (40 µM): 7.16 ± 0.49%

SMILES: CC(=N)N1CC[C@H](SC2=C(C(=O)O)N3C(=O)[C@@H]([C@@H](C)O)[C@H]3C2)C1
- progeny production (40 µM): 4.18 ± 0.82%
- progeny production (100 µM): 11.1 ± 7.9%

SMILES: CC(C)/N=c1\cc2n(-c3ccc(Cl)cc3)c3ccccc3nc-2cc1Nc1ccc(Cl)cc1
- progeny production (40 µM): 5.08 ± 1.9%
- progeny production (100 µM): 9.5 ± 7.2%

SMILES: COc1cc(NS(=O)(=O)c2ccc(C)cc2)c2ncccc2c1
- progeny production (40 µM): 5.38 ± 2.2%
- progeny production (100 µM): 10.3 ± 3.9%

SMILES: CC1(C)[C@H](C(=O)O)N2C(=O)C[C@H]2S1(=O)=O
- progeny production (40 µM): 4.44 ± 0.8%
- progeny production (100 µM): 10.7 ± 7.8%

SMILES: Cc1ccccc1NC(=O)Nc1cccc([N+](=O)[O-])c1
- progeny production (40 µM): 4.55 ± 2.1%
- progeny production (100 µM): 13.8 ± 4.8%

SMILES: Cc1cc(C2CCCCC2)n(O)c(=O)c1
- progeny production (40 µM): 5.34 ± 2.3%
- progeny production (100 µM): 33 ± 36%

SMILES: O=C(CCCC(F)(F)F)N1CCC(c2nc(-c3nccs3)no2)CC1
- progeny production (40 µM): 5.21 ± 1.1%
- progeny production (100 µM): 8.6 ± 8.7%

SMILES: Cc1ccc(NC(=O)c2cc(Cl)ccc2O)cc1
- progeny production (40 µM): 8.65 ± 5.8%
- progeny production (100 µM): 8.35 ± 5.3%

SMILES: CN(C/C=C/C#CC(C)(C)C)Cc1cccc2ccccc12
- progeny production (40 µM): 5.74 ± 2.2%
- progeny production (100 µM): 17.7 ± 11%

SMILES: Cc1cc(NS(=O)(=O)c2ccc(-c3ccc(F)cc3F)cc2)no1
- progeny production (40 µM): 4.39 ± 1.9%

SMILES: O=C(NCc1ncc(C(F)(F)F)cc1Cl)c1c(Cl)cccc1Cl
- progeny production (40 µM): 3.33 ± 0.85%
- progeny production (100 µM): 8.17 ± 5.4%

SMILES: NC[C@H]1OB(O)c2c(OCCCO)cccc21
- progeny production (40 µM): 4.23 ± 2.7%
- progeny production (100 µM): 6.44 ± 4.8%

SMILES: O=C(O)c1ccc(-c2ccc(O[C@H]3O[C@H](CO)[C@@H](O)[C@H](O)[C@@H]3O)cc2)cc1
- progeny production (40 µM): 5.12 ± 2.8%
- progeny production (100 µM): 7.21 ± 4.6%

SMILES: Fc1ccc(-n2cc(Cn3c(-c4cccc(F)c4)nc4ccccc43)nn2)cc1
- progeny production (40 µM): 3.69 ± 0.39%

SMILES: COc1ccc(-n2cnc3cc(NCc4ccco4)ccc32)cc1
- progeny production (40 µM): 10 ± 2.1%
- progeny production (100 µM): 17.2 ± 0.88%

SMILES: CONC(=N)c1ccc(-c2ccc(-c3ccc(C(=N)NOC)cc3)o2)cc1
- progeny production (40 µM): 5.44 ± 1.7%
- progeny production (100 µM): 14.6 ± 6%

SMILES: CC[C@H]1OC(=O)[C@H](C)[C@@H](O[C@H]2C[C@@](C)(OC)[C@@H](O)[C@H](C)O2)[C@H](C)[C@@H](O[C@@H]2O[C@H](C)C[C@H](N(C)C)[C@H]2O)[C@](C)(O)C[C@@H](C)C(=O)[C@H](C)[C@@H](O)[C@]1(C)O
- progeny production (40 µM): 3.49 ± 0.53%

SMILES: NCCCc1ccccc1C(=O)Nc1ncc([N+](=O)O)s1
- progeny production (40 µM): 3.03 ± 1.9%
- progeny production (100 µM): 25.2 ± 31%

SMILES: COc1c(NC(=O)[C@H]2CC[C@@H](COc3ccc([N+](=O)[O-])cc3)CC2)c(F)cc2c(=O)c(C(=O)O)cn(C3CC3)c12
- progeny production (40 µM): 4.64 ± 2.9%
- progeny production (100 µM): 8.01 ± 7.4%

SMILES: NNC(=O)c1ccncc1
- progeny production (40 µM): 12.3 ± 5.7%
- progeny production (100 µM): 14.7 ± 5.8%

SMILES: CCCCSc1nc(N)c2[nH]c(=O)c(=O)n(Cc3ccccc3)c2n1
- progeny production (40 µM): 4.52 ± 1.9%
- progeny production (100 µM): 20.2 ± 11%

SMILES: CCc1oc2ccccc2c1C(=O)c1ccc(O)cc1
- progeny production (40 µM): 11.4 ± 2.5%
- progeny production (100 µM): 16.8 ± 0.54%

SMILES: O=c1[nH]c(=O)n(Cc2cccc(Oc3ccccc3)c2)cc1Nc1ccccc1
- progeny production (40 µM): 4.29 ± 3.5%
- progeny production (100 µM): 9.39 ± 4.3%

SMILES: COc1ccc(NC(=O)CC2Sc3ncnn3C2=O)cc1 (configuration not stated)
- progeny production (40 µM): 8.48 ± 3.4%
- progeny production (100 µM): 14.8 ± 8.1%

SMILES: N#Cc1cc([N+](=O)[O-])ccc1Oc1ccccc1Cl
- progeny production (40 µM): 5.2 ± 2%
- progeny production (100 µM): 14.5 ± 8.1%

SMILES: CC[C@@H](CO)NCCN[C@@H](CC)CO
- progeny production (40 µM): 4.98 ± 2.4%
- progeny production (100 µM): 6.91 ± 5.6%

SMILES: CC(C)(C)c1ccc(C(=O)NC(=O)N2CCCc3ccccc32)cc1
- progeny production (40 µM): 4.23 ± 2.6%
- progeny production (100 µM): 22.1 ± 18%

SMILES: O=C(CC1Sc2ncnn2C1=O)Nc1ccc(Br)cc1 (configuration not stated)
- progeny production (40 µM): 6.82 ± 1.8%
- progeny production (100 µM): 21.6 ± 10%

SMILES: O=[N+]([O-])/C(Br)=C/c1ccc(Br)o1
- progeny production (40 µM): 5.77 ± 1.4%
- progeny production (100 µM): 26.4 ± 9.5%

SMILES: CC(=O)N1CCN(c2ccc(OCC3COC(Cn4ccnc4)(c4ccc(Cl)cc4Cl)O3)cc2)CC1 (configuration not stated)
- progeny production (40 µM): 5.16 ± 2.3%
- progeny production (100 µM): 18 ± 6.4%

SMILES: O=C(Nc1ccccc1C(=O)O)c1cccc(Oc2ccccc2)c1
- progeny production (40 µM): 3.52 ± 1.3%
- progeny production (100 µM): 16.2 ± 14%

SMILES: CCCC1(C2CC2)c2cc(Cl)ccc2NC(=O)N1C (configuration not stated)
- progeny production (40 µM): 2.32 ± 0.043%
- progeny production (100 µM): 11.3 ± 3.5%

SMILES: C=CCc1cc(Cc2cnc(N)nc2N)cc(OC)c1O
- progeny production (40 µM): 3.9 ± 1.6%
- progeny production (100 µM): 12.4 ± 5.1%

SMILES: Cc1cc(CCOc2c(C)cc(-c3nnn(C)n3)cc2C)on1
- progeny production (40 µM): 4.64 ± 1.1%
- progeny production (100 µM): 8.74 ± 2.1%

SMILES: CC(C)c1ccc(COc2cccc(-c3cc([S+](C)[O-])c(C#N)c(=O)[nH]3)c2)cc1 (configuration not stated)
- progeny production (40 µM): 2.96 ± 1.6%
- progeny production (100 µM): 21.4 ± 25%

SMILES: FC(F)(F)Oc1ccc(Nc2ccc3cccc(Cl)c3n2)cc1
- progeny production (40 µM): 6.88 ± 1.5%
- progeny production (100 µM): 11.1 ± 7.2%

SMILES: CN(Cc1ccc(C(C)(C)C)cc1)Cc1cccc2ccccc12
- progeny production (40 µM): 5.41 ± 2%
- progeny production (100 µM): 17 ± 17%

SMILES: CCCNc1ccc(S(=O)(=O)Nc2cc(C)on2)cc1
- progeny production (40 µM): 3.09 ± 1.4%
- progeny production (100 µM): 14 ± 3.8%

SMILES: O=C(Nc1nnc(-c2ccc(Cl)cc2)o1)c1ccc(F)cc1
- progeny production (40 µM): 9.22 ± 7.4%
- progeny production (100 µM): 12.6 ± 4.1%

SMILES: CCC(C)NCC(O)Cn1c2ccc(Cl)cc2c2cc(Cl)ccc21 (configuration not stated)
- progeny production (40 µM): 7.33 ± 7%
- progeny production (100 µM): 6.85 ± 6.4%
